# Screening data as filed in PubChem.
# This is a sample that favours compounds with a hit; in the whole collection about 1.5% have one here.
# Polio RdRp inh – poliovirus RNA polymerase inhibition. P03300. poliovirus polymerase elongation, fluorescence polarization; stronger effect = lower value. % elongation, % (compound at 16.7 µg/mL). 150,000 tested, 0.66% active; in the data active = % elongation below about 90%
# MbtI inh – MbtI salicylate synthase inhibition; purified MbtI enzyme, fluorescence intensity read-out; inhibition, % (test concentration not listed); 100,000 tested, 0.89% active; AID 493033; in the data active = inhibition mostly above about 56%, no sharp cut-off; inactive = mostly below about 77%
# AID504770 – E. coli YBA685 growth inhibition, screen for V. cholerae RctB inhibitors; E. coli YBA685 rctB-dependent plasmid, OD600 growth, 3 h; stronger effect = lower value; z-score (test concentration not listed); 130,000 tested, 0.27% active; AID 504770; in the data active = z-score below about -2, passing the limit was not always enough
# MenB inh – inhibitors of Mycobacterium tuberculosis MenB enzyme; AID 540299; 100,000 tested, 0.43% active; MenB enzyme assay, absorbance read-out; P9WNP5; inhibition, % (no concentration beside the values); in the data active = inhibition above about 21%, passing the limit was not always enough
# Target sequence (P9WNP5 whole entry, looked up): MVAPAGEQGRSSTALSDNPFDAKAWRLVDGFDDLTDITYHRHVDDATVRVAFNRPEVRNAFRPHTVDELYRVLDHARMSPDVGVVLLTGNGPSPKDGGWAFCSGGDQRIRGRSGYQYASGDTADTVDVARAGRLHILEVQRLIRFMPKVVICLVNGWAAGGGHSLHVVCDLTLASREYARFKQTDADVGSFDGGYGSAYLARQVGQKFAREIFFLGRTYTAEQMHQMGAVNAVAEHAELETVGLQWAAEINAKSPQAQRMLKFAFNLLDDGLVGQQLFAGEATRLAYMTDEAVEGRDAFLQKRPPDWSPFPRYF
# * = called active by the depositor; nt = no result shown; ! = not active in a repeat.
SMILES,Polio RdRp inh,MbtI inh,AID504770,MenB inh
Cc1ccc2[nH]c(=S)oc2c1,99,61*,0.45,-28
Nc1cc(=O)[nH]c(=O)n1-c1cccc(Cl)c1,100,-16,-0.4,-7
CCS(=O)(=O)N1CCC(C(=O)NC2CCCCC2C)CC1 (configuration not stated),103,6,0.05,10
S=c1[nH]c2ccc(Cl)cc2o1,100,64*,-2*,-53
O=C1OCC(CO)N1c1ccccc1 (configuration not stated),90*,nt,1.4,-43
CCn1c(CS(=O)(=O)c2cc(C)ccc2C)nc2cc(C(=O)O)ccc21,81*,-11,-0.55,1
C[N+]1(C)CCOC12CCCCC2,99,-4,0.7,45*
Cc1ccc2c(c1)C(SCC(=O)O)CC1(CCCC1)O2 (configuration not stated),nt,2,-0.8,nt
O=C(O)C1CC(c2ccccc2)=C(c2ccccc2)CC1C(=O)c1ccccc1 (configuration not stated),103,-12,-0.5,9
COC(=O)/C=C/S(=O)(=O)c1ccc2ccccc2c1,99,101*,-1.6,-2
CC(=O)Nc1ccc(C(=O)CSc2nnnn2C(C)C)cc1,102,10,0.1,-28
Cc1ccc(Cl)cc1N1CCN(C(=O)c2cnn(-c3ccc(Cl)cc3)c2C2CCNCC2)CC1,106,nt,nt,nt
S=c1[nH]nc2ccccn12,100,92*!,-0.95,3
Cc1cc(C(=O)NN2CCN(C)CC2)cs1,102,-16,-1.6,4
NC(=O)c1ccc(C(F)(F)F)o1,nt,nt,0.45,nt
CCCCN(C)C(=O)C1CCN(Cc2ccc(OCC)cc2)CC1,45*,nt,-0.15,3
Cn1ccnc1S/C=C/C(=O)c1ccc(Cl)cc1,99,59*,-0.3,5
O=C(NC(=S)N1CCCC1)C1CC1,102,10,1.4,-7
CSc1sc(C(=O)N(C)C)cc1S(=O)(=O)C(C)C,nt,nt,0.4,nt
Nc1nc(NC(=O)CCC(=O)O)nn1-c1ccccc1,102,5,-0.55,30*
COC(=O)c1nc(S(C)(=O)=O)ncc1Cl,96,12,-2.7*,-7
Cc1cccc(C(N)=S)c1,98,62*,-0.2,-17
C/C(N)=C(/C#N)C(=O)CSc1nc(C)nc2ccccc12,112,15,-0.4,-7
CC1CC(NC2=NCCS2)CC(C)(C)C1 (configuration not stated),nt,nt,1.2,nt
Cc1ccc2nc(C)cc(C(=O)O)c2c1,102,1,-0.4,33*
SMILES,Polio RdRp inh,MbtI inh,AID504770,MenB inh
O=C1CC(Sc2ccc3ccccc3c2)C2COC1O2 (configuration not stated),84*,nt,0.3,-59
COc1ccccc1C1N=C(c2ccc3c(c2)OCO3)CC(c2ccccc2O)N1 (configuration not stated),100,-4,-0.9,-12
C=CCC(NCc1cccs1)c1ccco1 (configuration not stated),100,nt,-0.5,5
Cc1cc(=O)oc2c(/C=N/c3ccccn3)c(O)ccc12,88*,32,0.1,-23
Cc1cc(C)nc(SCC(N)=O)n1,101,-11,-0.75,46*
CCN(C(=O)Cn1c(=O)oc2cc(Cl)ccc21)c1cccc(C(F)(F)F)c1,82*,nt,nt,nt
Cn1cc(C(=O)NC2CCCCCC2)c(=O)c2cc(S(=O)(=O)N3CCCCCC3)ccc21,102,4,0.7,2
Cc1ccc(C(c2c(O)[nH]c(=S)[nH]c2=O)N2CCC(C)CC2)cc1 (configuration not stated),98,66*,-0.45,-49
CCOc1cc2c(cc1/C=C1/NC(=O)N(Cc3ccccc3)C1=O)OCO2,99,-67,0.4,-19
O=C(Cc1n[nH]c(=O)c2ccccc12)NCC1CCCO1 (configuration not stated),103,2,-0.25,-11
COc1ccc(Cl)cc1NC(=O)c1cc2c(Cl)nc3ccc(C)cc3c2s1,101,0,-1.1,-11
O=C(O)c1ccc(C2CCCCC2)cc1,96,-18,-0.6,10
CN(C)c1ccc(/C=C/c2noc(-c3ccccc3O)n2)cc1,110,nt,nt,nt
O=S(=O)(NC1CCc2ccccc21)c1ccc(S(=O)(=O)N2CCCC2)cc1 (configuration not stated),102,-5,1.4,39*
CCN(CC)c1ccc(NC(=S)NC(C)C)cc1,100,29,0.55,-10
Cc1ccc(-c2cn3c4ccccc4nc3n2CCCN2CCCCC2)cc1,90*,nt,-0.85,-9
O=CN1CCN(S(=O)(=O)c2ccc(F)c(F)c2)CC1,105,-1,0.25,-10
Oc1ccccc1-c1nc(/C=C/c2ccccc2Cl)no1,41*,nt,nt,nt
CN1/C(=N\O)c2cccc3cccc1c23,96,81*,0.25,-70
CSC(C)C(=O)C1=C(O)c2ccccc2C1=O (configuration not stated),nt,nt,1.6,nt
O=C(COC(=O)c1ccc(Cl)s1)c1ccc2[nH]c(=O)[nH]c2c1,79*,5,0.4,-12
CCn1cc(C(=O)NCC(C)C)c(=O)c2cc(F)c(N3CCN(C(=O)c4ccco4)CC3)cc21,101,25,-0.3,3
Nc1cccc(Cl)c1O,101,57*,-0.15,-7
CN(C)C(=O)CSc1nc2ccccc2c(=O)n1-c1ccccc1,102,1,0.2,-16
CCCOC(=O)c1c(NC(=O)C(C)Sc2nc(-c3ccccc3)cc(C(F)(F)F)n2)sc(C(=O)N(C)C)c1C (configuration not stated),99,nt,nt,nt
SMILES,Polio RdRp inh,MbtI inh,AID504770,MenB inh
COc1ccc(Cc2nnc3n2N=C(c2ccc(C)c(C)c2)C(C)S3)cc1OC (configuration not stated),87*,47,-0.2,-18
N#Cc1cc(F)c(N2CCCC2)cc1Cl,100,4,0.3,17
Cn1ncc(Br)c1C(=O)NN,107,nt,0.2,-7
Cc1cc(C)c2c(n1)SCC(=O)N2CC(=O)N1CCN(C)CC1,nt,nt,-0.75,nt
COc1cc(/C=N/NC(N)=O)cc(Br)c1OC,106,4,0.35,-8
Cc1cc(C(=O)NN2C3CSC2CS3)no1,99,-4,-0.25,75*
CCN(CC)C(=O)c1sc(NC(=S)Nn2cnnc2)c(C(=O)OC)c1C,98,55*,1.4,5
N#CCC1=NC(=O)/C(=C/c2ccc(F)cc2)S1,109,-13,-0.25,-11
N#Cc1ccc(C(=O)OC2CCCCC2=O)cc1 (configuration not stated),102,11,0.75,1
O=C(O)C1CSC2c3ccccc3C(=O)N12 (configuration not stated),101,-4,0.05,39*
Cc1c2cnn(-c3ccccc3)c(=O)c2c(C)n1C(C)C(=O)NCCN1CCCC1 (configuration not stated),104,1,-0.55,12
NS(=O)(=O)c1ccc(NC(=O)CCC(=O)Nc2ccc(S(N)(=O)=O)cc2)cc1,102,6,-0.25,-20
Cc1cc(C(C)(C)CC(C)(C)C)ccc1OCCOCC[N+](C)(C)Cc1ccccc1,94*!,-16,0.25,0
c1csc(-c2noc(CSc3ccc4ccccc4c3)n2)c1,105,-15,-0.3,-37
C=CCn1c(Cc2ccc(O)c(Cl)c2)n[nH]c1=S,101,93*,2.9,-18
